Experimental data taken from the supplement of paper PMC10849652.
Targets with a hit are over-represented here; the source holds about 8,800 in all. About 0.5% of all pairs of compound and target were hits. Values without a mark were called inactive.

Experiments:
Assay in all cases: log2 fold change, soluble protein after heating vs DMSO (PISA); higher = thermal stabilisation; K562 lysate, 10 uM; active = over 0.2 and 3.5 SD of the protein, either way, in both replicates (recomputed)
[1] = compound: CN1CC[C@H](c2c(O)cc(O)c3c(=O)cc(-c4ccccc4Cl)oc23)[C@H](O)C1 [alvocidib]
Procedure, shortened: (§1)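 Soluble protein was defined as the supernatant remaining after 21,000xg for 90 min, following pooling of heated aliquots and adjustment to 0.5% NP-40 at 4°C. Before that, crude K562 extract at 1 mg/mL protein in PBS pH 7.4 with 1 mM MgCl2 was treated with 10 μM compound for 30 min and heated for 3 min across 48°C-58°C. Quantification used TMTpro 16plex LC-MS/MS with channel sums equalised, and values are log-two fold changes in thermal stability relative to solvent controls from duplicates.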

[2] = compound: CNC(=O)c1ccc(Nc2ncc(C(F)(F)F)c(NCc3nccnc3N(C)S(C)(=O)=O)n2)cc1 [defactinib]
Procedure, shortened: as §1

[3] = compound: CNc1nc(-c2ccc3c(N)n[nH]c3c2)cc(N2C[C@@H](C(=O)NC3CCCCC3)CC[C@H]2C)n1
Procedure, shortened: as §1

[4] = compound: COC(=O)N[C@@H](C)CNc1nccc(-c2cn(C(C)C)nc2-c2cc(Cl)cc(NS(C)(=O)=O)c2F)n1 [encorafenib]
Procedure, shortened: as §1

[5] = compound: COC(=O)[C@H](CCSC)NC(=O)C1=C(C=C(C=C1)NC[C@H](CS)N)C2=CC=CC=C2
Procedure, shortened: as §1

[6] = compound: COc1cc(Nc2ncc3c(n2)-c2ccc(Cl)cc2C(c2c(F)cccc2OC)=NC3)ccc1C(=O)O [alisertib]
Procedure, shortened: as §1

[7] = compound: COc1cc2nc(-c3cc(F)ccc3O)nc(N[C@@H]3CNC[C@H]3C(C)(C)O)c2cc1OC
Procedure, shortened: as §1

[8] = compound: COc1cc2ncnc(Nc3ccc(F)c(Cl)c3)c2cc1OCCCN1CCOCC1 [gefitinib]
Procedure, shortened: as §1

[9] = compound: CN1CCc2c(c3ccccc3n2Cc2ccc(C(=O)NO)cc2)C1 [Tubastatin A]
Procedure, shortened: as §1

[10] = compound: CNC(=O)C1=CC=CC=C1NC2=NC(=NC=C2Cl)NC3=C(C=C(C=C3)N4CCOCC4)OC
Procedure, shortened: as §1

Sequence of UniProt Q99758 (Q99758 whole entry, looked up): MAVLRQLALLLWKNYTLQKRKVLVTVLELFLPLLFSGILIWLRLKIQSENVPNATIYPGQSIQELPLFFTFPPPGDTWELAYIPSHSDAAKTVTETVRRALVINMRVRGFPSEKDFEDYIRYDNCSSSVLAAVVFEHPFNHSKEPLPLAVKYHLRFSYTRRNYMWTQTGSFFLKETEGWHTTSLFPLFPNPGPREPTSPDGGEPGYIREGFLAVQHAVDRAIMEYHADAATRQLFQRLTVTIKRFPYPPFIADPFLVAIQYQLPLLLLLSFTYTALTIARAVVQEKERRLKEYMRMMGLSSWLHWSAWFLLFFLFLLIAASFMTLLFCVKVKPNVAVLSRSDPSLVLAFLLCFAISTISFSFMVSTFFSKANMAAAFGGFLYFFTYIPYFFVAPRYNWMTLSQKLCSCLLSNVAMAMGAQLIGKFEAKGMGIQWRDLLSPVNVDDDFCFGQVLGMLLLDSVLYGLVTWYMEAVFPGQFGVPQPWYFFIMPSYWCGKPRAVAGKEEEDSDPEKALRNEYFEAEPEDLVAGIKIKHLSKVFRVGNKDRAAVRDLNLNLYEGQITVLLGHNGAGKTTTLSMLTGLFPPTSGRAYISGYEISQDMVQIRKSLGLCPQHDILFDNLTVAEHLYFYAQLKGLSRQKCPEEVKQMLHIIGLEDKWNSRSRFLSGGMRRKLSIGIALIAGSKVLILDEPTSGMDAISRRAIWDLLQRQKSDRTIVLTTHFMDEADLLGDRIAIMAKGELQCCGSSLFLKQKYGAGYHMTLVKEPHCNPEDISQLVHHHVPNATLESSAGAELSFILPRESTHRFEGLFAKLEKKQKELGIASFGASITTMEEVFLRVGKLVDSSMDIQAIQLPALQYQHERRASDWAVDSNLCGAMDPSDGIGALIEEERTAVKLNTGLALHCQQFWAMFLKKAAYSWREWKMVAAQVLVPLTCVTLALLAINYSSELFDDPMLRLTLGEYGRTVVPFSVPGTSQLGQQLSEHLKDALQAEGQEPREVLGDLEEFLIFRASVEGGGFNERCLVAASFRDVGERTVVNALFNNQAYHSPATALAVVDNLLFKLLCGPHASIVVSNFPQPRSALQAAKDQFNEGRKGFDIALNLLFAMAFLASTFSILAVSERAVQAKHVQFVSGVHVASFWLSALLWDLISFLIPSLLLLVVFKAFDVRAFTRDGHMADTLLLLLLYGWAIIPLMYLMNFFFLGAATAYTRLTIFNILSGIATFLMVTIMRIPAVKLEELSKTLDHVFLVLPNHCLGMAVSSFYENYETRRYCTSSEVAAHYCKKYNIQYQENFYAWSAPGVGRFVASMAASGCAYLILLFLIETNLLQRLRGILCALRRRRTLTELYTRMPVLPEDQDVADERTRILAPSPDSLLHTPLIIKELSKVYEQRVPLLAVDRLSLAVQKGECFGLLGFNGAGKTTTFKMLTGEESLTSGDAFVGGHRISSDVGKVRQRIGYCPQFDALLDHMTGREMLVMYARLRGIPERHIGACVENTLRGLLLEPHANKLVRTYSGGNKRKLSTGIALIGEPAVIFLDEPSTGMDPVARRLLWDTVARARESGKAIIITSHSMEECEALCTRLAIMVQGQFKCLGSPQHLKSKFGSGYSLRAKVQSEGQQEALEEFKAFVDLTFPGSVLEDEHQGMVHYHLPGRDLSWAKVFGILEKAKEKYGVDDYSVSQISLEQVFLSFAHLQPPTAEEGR
Sequence of UniProt Q8N302 (Q8N302 whole entry, looked up): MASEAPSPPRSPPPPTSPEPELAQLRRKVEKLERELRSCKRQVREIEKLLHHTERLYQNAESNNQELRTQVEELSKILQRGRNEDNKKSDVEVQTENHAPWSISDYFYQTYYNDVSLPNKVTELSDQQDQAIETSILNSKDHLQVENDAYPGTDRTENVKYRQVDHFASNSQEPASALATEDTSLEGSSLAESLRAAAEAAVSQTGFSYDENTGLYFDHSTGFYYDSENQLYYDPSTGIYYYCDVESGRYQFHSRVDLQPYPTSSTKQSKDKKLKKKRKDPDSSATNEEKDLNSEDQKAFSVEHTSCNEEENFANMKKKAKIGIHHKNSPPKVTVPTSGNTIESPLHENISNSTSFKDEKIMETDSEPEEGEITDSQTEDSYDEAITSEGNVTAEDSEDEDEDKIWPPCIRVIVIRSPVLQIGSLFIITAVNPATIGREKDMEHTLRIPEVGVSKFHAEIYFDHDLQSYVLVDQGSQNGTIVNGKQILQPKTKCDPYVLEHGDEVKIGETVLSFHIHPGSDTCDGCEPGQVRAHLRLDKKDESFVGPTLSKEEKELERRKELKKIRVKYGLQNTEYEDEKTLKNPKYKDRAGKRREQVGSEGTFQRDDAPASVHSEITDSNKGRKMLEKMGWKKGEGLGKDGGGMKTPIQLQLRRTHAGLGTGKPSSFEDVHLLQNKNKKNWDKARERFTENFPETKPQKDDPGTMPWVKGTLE
Sequence of UniProt Q3SXY8 (Q3SXY8 whole entry, looked up): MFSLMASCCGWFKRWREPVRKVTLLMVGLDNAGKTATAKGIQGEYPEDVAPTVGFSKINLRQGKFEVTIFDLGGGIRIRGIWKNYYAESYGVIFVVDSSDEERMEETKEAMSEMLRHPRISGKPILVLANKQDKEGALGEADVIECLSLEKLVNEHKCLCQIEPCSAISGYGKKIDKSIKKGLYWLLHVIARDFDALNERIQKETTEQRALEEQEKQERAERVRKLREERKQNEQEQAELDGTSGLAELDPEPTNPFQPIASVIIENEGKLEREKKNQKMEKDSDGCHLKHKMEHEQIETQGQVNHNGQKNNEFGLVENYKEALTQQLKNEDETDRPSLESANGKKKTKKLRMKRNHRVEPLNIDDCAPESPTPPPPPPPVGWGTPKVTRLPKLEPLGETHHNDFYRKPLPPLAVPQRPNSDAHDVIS
Sequence of UniProt P27216 (P27216 whole entry, looked up): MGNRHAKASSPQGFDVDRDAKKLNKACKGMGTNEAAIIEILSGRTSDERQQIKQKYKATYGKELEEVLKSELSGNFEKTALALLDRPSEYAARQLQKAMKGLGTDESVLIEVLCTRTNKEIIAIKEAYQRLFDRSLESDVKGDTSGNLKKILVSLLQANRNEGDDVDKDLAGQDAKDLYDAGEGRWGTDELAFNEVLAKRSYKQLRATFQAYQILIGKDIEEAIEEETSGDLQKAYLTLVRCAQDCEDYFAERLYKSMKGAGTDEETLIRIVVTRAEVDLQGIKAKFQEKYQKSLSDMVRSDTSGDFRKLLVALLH
Sequence of UniProt Q9NP73 (Q9NP73 whole entry, looked up): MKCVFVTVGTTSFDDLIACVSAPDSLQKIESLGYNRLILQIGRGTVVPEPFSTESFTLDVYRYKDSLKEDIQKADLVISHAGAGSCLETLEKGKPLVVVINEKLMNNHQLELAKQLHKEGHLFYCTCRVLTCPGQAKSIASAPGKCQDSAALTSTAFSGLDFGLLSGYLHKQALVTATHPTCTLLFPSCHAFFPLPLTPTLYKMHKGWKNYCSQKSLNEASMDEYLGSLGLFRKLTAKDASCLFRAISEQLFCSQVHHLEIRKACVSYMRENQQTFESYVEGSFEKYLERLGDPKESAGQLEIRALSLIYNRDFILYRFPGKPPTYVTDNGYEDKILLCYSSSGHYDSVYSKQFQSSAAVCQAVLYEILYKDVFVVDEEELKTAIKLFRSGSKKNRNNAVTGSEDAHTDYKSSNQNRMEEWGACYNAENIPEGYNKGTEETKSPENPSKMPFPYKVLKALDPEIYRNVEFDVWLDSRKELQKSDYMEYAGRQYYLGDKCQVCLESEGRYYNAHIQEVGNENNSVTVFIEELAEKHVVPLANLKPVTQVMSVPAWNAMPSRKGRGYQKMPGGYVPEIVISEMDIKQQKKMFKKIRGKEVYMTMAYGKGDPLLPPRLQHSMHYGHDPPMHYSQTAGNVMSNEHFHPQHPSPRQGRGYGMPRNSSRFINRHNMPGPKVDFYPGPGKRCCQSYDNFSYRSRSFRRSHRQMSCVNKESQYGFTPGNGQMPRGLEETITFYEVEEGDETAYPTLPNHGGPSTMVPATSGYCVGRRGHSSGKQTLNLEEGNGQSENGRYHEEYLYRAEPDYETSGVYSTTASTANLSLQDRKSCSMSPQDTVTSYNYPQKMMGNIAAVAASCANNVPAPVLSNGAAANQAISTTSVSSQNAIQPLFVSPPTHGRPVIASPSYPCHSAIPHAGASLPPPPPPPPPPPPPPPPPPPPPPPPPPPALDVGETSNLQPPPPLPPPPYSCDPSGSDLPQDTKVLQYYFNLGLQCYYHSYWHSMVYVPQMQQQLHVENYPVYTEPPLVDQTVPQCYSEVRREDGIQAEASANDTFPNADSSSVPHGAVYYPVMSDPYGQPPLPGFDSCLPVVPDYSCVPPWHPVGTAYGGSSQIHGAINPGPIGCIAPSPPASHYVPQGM
Sequence of UniProt Q7L211 (Q7L211 whole entry, looked up): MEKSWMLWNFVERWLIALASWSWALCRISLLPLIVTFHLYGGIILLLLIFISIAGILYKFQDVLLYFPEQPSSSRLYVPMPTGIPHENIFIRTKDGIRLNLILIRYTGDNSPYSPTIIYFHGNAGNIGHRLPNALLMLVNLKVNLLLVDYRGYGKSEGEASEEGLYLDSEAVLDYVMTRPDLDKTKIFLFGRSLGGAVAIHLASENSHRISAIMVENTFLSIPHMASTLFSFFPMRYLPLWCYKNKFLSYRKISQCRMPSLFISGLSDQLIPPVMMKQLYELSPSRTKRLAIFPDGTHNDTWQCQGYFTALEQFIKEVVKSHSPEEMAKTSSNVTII
Sequence of UniProt P14621 (P14621 whole entry, looked up): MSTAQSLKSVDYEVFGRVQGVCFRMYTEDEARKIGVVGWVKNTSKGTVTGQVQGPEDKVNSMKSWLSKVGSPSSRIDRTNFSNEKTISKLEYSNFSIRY
Sequence of UniProt Q9BQI0 (Q9BQI0 whole entry, looked up): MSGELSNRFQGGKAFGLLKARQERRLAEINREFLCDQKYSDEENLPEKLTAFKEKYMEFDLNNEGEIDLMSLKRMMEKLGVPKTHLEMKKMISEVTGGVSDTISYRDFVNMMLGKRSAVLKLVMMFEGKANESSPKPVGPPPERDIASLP

Row | Target | log2 fold change [1] | log2 fold change [2] | log2 fold change [3] | log2 fold change [4] | log2 fold change [5] | log2 fold change [6] | log2 fold change [7] | log2 fold change [8] | log2 fold change [9] | log2 fold change [10]
1 | ABHD13 (UniProt Q7L211) | -0.225 | 0.022 | -0.051 | 0 | 0.006 | 0.023 | -0.019 | 0.06 | – | –
2 | ALG13 isoform 2 (UniProt Q9NP73) | 0.003 | – | – | – | – | -0.281 | – | -0.095 | – | –
3 | AGGF1 (UniProt Q8N302) | -0.114 | -0.365 (active) | – | 0.126 | 0.008 | -0.015 | 0.145 | -0.008 | -0.058 | 0.023
4 | ANKRD10 (UniProt Q9NXR5) | 0.003 | 0.012 | -0.016 | – | – | -0.018 | 0.035 | -0.047 | -0.037 | 0.018
5 | ARL13B (UniProt Q3SXY8) | 0.182 | -0.025 | -0.102 | – | – | – | 0 | – | 0.018 | 0.165
6 | AP5B1 (UniProt Q2VPB7) | -0.091 | – | -0.092 | -0.017 | -0.011 | -0.008 | -0.059 | 0.05 | -0.149 | 0.099
7 | AMDHD2 (UniProt Q9Y303) | 0.012 | -0.059 | – | – | – | – | – | – | – | –
8 | ACYP2 (UniProt P14621) | 0.084 | 0.329 (active) | – | – | – | -0.096 | -0.009 | -0.02 | -0.021 | 0.007
9 | ABCA3 (UniProt Q99758) | 0.109 | -0.037 | 0.317 | -0.12 | 0.025 | – | -0.09 | – | 0.188 | -0.017
10 | AIMP2 isoform 2 (UniProt Q13155) | – | – | – | – | – | – | 0.115 | – | -0.038 | –
11 | AIF1L (UniProt Q9BQI0) | 0.083 | – | 0.164 | 0.06 | -0.401 (active) | 0.095 | 0.001 | 0.035 | -0.009 | 0.073
12 | ANXA13 isoform 2 (UniProt P27216) | -0.121 | -0.036 | -0.369 | – | – | 0.047 | 0.034 | 0.085 | -0.072 | -0.059
